Laboratory results: PubChem BioAssay AID687001 (Broad Institute, 2013)
Results with a measured potency or affinity are listed apart. Activity calls are given as the source filed them.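 Rule for the calls: active = signal-lowering compounds whose fitted half-maximal concentration is at or below twice the top tested dose in every run; inconclusive = runs disagree, flat 30 to 70% inhibition, or poor curve fit; inactive = the rest.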

Target: Protein S100-A4 (Homo sapiens) (UniProt P26447)
Test: human S100A4 peptide interaction inhibition curves – biochemical, fluorescence polarization, cherry-picked hits, dose response (AID 687001)
Conditions: FP, S100A4/TAMRA-myosin IIA peptide binding; series mostly up to 11 µM

Chain of Protein S100-A4 (Homo sapiens) (P26447 whole entry, looked up): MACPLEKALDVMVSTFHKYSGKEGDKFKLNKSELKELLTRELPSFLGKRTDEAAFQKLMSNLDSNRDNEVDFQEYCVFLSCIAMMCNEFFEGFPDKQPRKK

outcome, inactive:
N/C(=N\OC(=O)CCn1cccc(C(F)(F)F)c1=O)c1ccc(OC(F)(F)F)cc1, O=C(N[C@H]1CC[C@@H](CCNS(=O)(=O)Cc2ccccc2)O[C@H]1CO)c1ccccc1F, Cc1ccc(S(=O)(=O)N(C)C[C@@H]2Oc3c(NC(=O)C4CCCCC4)cccc3C(=O)N([C@H](C)CO)C[C@@H]2C)cc1, Cc1ccc(CNC(=O)c2[nH]c(C(F)(F)F)nc2-c2ccccc2)cc1, COC(=O)[C@@]12C[C@@H](CC(=O)N3CCN(C(=O)c4ccco4)CC3)C(=O)N(CCc3ccc(OC)c(OC)c3)C1=CCC(C)(C)C2, CCCC(=O)Nc1ccc(C=C(C(C)=O)C(C)=O)cc1, CCCCCn1c(C)c(CC(=O)Nc2ccc(Oc3cccnc3)c(C)c2)c2ccccc21, Cc1cc(F)ccc1S(=O)(=O)N1CCCOC1CNC(=O)C(=O)NCc1ccc2c(c1)OCO2 (centres undefined), O=C1SCCC1NC(=O)C(c1ccccc1)c1ccccc1 (centres undefined)
